In PubChem BioAssay (EPA / NIEHS):
The source made the active and inactive calls. The calls were made as follows: active = hit-call score of the fitted dose curve at least 0.9, where 1 is the maximum; inactive = score below 0.9.

Experiments:
Conditions in all cases: mRNA level, 48 h; actives raise or lower the signal
[1] = read-out: Fatty Acid-Binding Protein 1 (FABP1), FABP1 (gene 2168); assay: LTEA_HepaRG_FABP1: Life Technologies and Expression Analysis (LTEA) Assay for Fatty Acid-Binding Protein 1 (FABP1) using HepaRG (AID 2283494)
How it was run: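 Differentiated human HepaRG cells exposed 48 h in serum-free induction medium to eight half-log concentrations up to 100 uM (0.5% DMSO), duplicate. FABP1 mRNA by qRT-PCR, normalised to ACTB, GAPDH, POLR2A; bidirectional fitting against DMSO.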

[2] = read-out: Cytochrome P450 4A22 (Homo sapiens) (UniProt Q5TCH4); assay: LTEA_HepaRG_CYP4A22: Life Technologies and Expression Analysis (LTEA) Assay for Cytochrome P450 4A22 (CYP4A22) using HepaRG (AID 2283495)
How it was run: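 Differentiated HepaRG cells in serum-free induction medium exposed 48 h in duplicate to eight half-log concentrations up to 100 uM in 0.5% DMSO. CYP4A22 mRNA quantified by TaqMan qRT-PCR, normalized to ACTB, GAPDH and POLR2A; bidirectional fit versus DMSO.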

[3] = read-out: Cytochrome P450 7A1 (Homo sapiens) (UniProt P22680); assay: LTEA_HepaRG_CYP7A1: Life Technologies and Expression Analysis (LTEA) Assay for Cytochrome P450 7A1 (CYP7A1) using HepaRG (AID 2283496)
How it was run: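 Gene expression endpoint in human HepaRG liver cells treated for 48 h with test chemicals (up to 100 uM, 0.5% DMSO). Values come from bidirectional concentration-response fitting versus DMSO.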

[4] = read-out: Glutathione S-Transferase (GSTA2), GSTA2 (gene 2939); assay: LTEA_HepaRG_GSTA2: Life Technologies and Expression Analysis (LTEA) Assay for Glutathione S-Transferase (GSTA2) using HepaRG (AID 2283497)
How it was run: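 Differentiated human HepaRG cells were exposed in duplicate for 48 h in serum-free induction medium, 8 points from 100 uM top in half-log steps, 0.5% DMSO. GSTA2 mRNA was measured by TaqMan qRT-PCR, normalized to ACTB, GAPDH and POLR2A; bidirectional fit versus DMSO.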

[5] = read-out: Glutamate-cysteine ligase catalytic (GCLC), GCLC (gene 2729); assay: LTEA_HepaRG_GCLC: Life Technologies and Expression Analysis (LTEA) Assay for Glutamate-cysteine ligase catalytic (GCLC) using HepaRG (AID 2283498)
How it was run: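 Differentiated HepaRG cells exposed 48 h in serum-free induction medium, eight-point half-log series topping at 100 uM in 0.5% DMSO, duplicates. GCLC mRNA by qRT-PCR normalized to ACTB, GAPDH and POLR2A, fitted bidirectionally versus DMSO.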

[6] = read-out: growth arrest and DNA damage 45 (GADD45G), GADD45G (gene 10912); assay: LTEA_HepaRG_GADD45G: Life Technologies and Expression Analysis (LTEA) Assay for growth arrest and DNA damage 45 (GADD45G) using HepaRG (AID 2283499)
How it was run: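 Differentiated human HepaRG cells, 48 h post-plating, exposed 48 h in serum-free induction medium to 8 half-log concentrations (top 100 uM, 0.5% DMSO) in duplicate. GADD45G mRNA measured by Fluidigm TaqMan qRT-PCR, normalized to ACTB, GAPDH, POLR2A; bidirectional fit versus DMSO.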

[7] = read-out: Glutamate-cysteine ligase regulatory (GCLM), GCLM (gene 2730); assay: LTEA_HepaRG_GCLM: Life Technologies and Expression Analysis (LTEA) Assay for Glutamate-cysteine ligase regulatory (GCLM) using HepaRG (AID 2283500)
How it was run: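 Human liver HepaRG cultures receive test chemicals for 48 hours at up to 100 uM in 0.5% DMSO. GCLM expression is measured by qRT-PCR and analysed for increases or decreases against vehicle.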

[8] = read-out: Heat shock 70 kDa protein 1 (HSPA1A), gene 3303; assay: LTEA_HepaRG_HSPA1A: Life Technologies and Expression Analysis (LTEA) Assay for Heat shock 70 kDa protein 1 (HSPA1A) using HepaRG (AID 2283502)
How it was run: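 HSPA1A induction in human HepaRG liver cells is measured after 48 h of chemical treatment (100 uM maximum, 0.5% DMSO vehicle). Expression comes from qRT-PCR normalized to endogenous controls.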

[9] = read-out: Hypoxia-inducible factor 1-alpha (Homo sapiens) (UniProt Q16665); assay: LTEA_HepaRG_HIF1A: Life Technologies and Expression Analysis (LTEA) Assay for Hypoxia-inducible factor 1 (HIF1A) Trancription factor using HepaRG (AID 2283503);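 also: HIF1A transcript by TaqMan qRT-PCR normalized to ACTB GAPDH and POLR2A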
How it was run: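 HepaRG, 48 h exposure, 8-pt half-log series from 100 uM, 0.5% DMSO vehicle, duplicates. Readout: HIF1A transcript by qRT-PCR (Fluidigm array), housekeeping-normalised. Bidirectional curve fit vs DMSO baseline.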

[10] = read-out: Glutathione S-transferase M3 (GSTM3), GSTM3 (gene 2947); assay: LTEA_HepaRG_GSTM3: Life Technologies and Expression Analysis (LTEA) Assay for Glutathione S-transferase M3 (GSTM3) using HepaRG (AID 2283501)
How it was run: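 Differentiated human HepaRG cells were exposed in duplicate for 48 h in serum-free induction medium, 8 points from 100 uM top in half-log steps, 0.5% DMSO. GSTM3 mRNA was measured by TaqMan qRT-PCR, normalized to ACTB, GAPDH and POLR2A; bidirectional fit versus DMSO.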

Measured: AC50

Sequence of Hypoxia-inducible factor 1-alpha (Homo sapiens) (Q16665 whole entry, looked up): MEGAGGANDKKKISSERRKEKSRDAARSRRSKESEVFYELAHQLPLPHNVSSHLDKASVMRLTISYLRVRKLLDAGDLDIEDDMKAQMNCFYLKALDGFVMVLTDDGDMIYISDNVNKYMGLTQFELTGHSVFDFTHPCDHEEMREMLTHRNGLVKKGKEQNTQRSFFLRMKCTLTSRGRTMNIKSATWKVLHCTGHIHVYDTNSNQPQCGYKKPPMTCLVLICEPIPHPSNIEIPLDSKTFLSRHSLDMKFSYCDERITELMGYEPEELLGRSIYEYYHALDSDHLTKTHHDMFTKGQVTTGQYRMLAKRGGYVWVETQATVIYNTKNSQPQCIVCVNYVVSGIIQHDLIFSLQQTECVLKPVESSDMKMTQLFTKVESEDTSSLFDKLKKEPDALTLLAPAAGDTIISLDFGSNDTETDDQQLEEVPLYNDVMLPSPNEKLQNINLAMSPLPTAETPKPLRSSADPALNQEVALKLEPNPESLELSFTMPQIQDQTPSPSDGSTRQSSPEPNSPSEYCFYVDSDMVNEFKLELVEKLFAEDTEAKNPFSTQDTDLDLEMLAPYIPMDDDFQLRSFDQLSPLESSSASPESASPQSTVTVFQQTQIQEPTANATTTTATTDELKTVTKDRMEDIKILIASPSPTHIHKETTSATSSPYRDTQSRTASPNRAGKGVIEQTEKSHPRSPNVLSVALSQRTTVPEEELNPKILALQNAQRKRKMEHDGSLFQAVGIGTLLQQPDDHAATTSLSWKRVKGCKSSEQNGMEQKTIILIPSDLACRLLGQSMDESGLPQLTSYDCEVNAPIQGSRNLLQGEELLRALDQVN

COc1cc(C(C)C)c2c(c1)S(=O)(=O)N(COc1cc(=O)n3cccc(OCCN4CCCCC4)c3n1)C2=O
inactive: [7] | [9]
active: [1] 21.7 µM | [2] 20.9 µM | [3] 19.6 µM | [4] 20.5 µM | [5] 12.5 µM | [6] 19.1 µM | [8] 19.7 µM

COS(C)(=O)=O
inactive: [1] | [2] | [3] | [4] | [5] | [6] | [7] | [8] | [9]

OCCOCCOCCO
inactive: [2] | [3] | [4] | [5] | [6] | [7] | [8] | [9]

CCCCCCCCCCCCCCCCOS(=O)(=O)O
inactive: [2] | [5] | [6] | [7] | [8] | [9]
active: [3] 45.2 µM | [4] 43.5 µM

OCC(CO)(CO)CO
inactive: [2] | [3] | [4] | [5] | [6] | [7] | [8] | [9]

Cc1ccc(S(=O)(=O)NC(=O)NN2CCCCCC2)cc1
inactive: [4] | [5] | [6] | [7] | [10] | [8]

C[C@@H](Oc1ccc(CNC(=O)c2cccnc2Oc2ccc3c(c2)OCO3)c(F)c1)C(=O)O
inactive: [3] | [4] | [5] | [7] | [8] | [9]
active: [2] 28.6 µM

c1ccc2cc3ccccc3cc2c1
inactive: [2] | [3] | [4] | [5] | [6] | [7] | [8] | [9]

c1ccc2ncccc2c1
inactive: [2] | [3] | [4] | [5] | [6] | [7] | [8]
active: [9] 50 µM

COc1cc2c(c(OC)c1OC)-c1ccc(OC)c(=O)cc1[C@@H](NC(C)=O)CC2
active: [2] 0.108 µM | [3] 0.095 µM | [4] 0.107 µM | [5] 0.0881 µM | [6] 0.0846 µM | [9] 0.113 µM
inactive: [7] | [8]

C=CCc1cc(S(=O)(=O)c2ccc(O)c(CC=C)c2)ccc1O
inactive: [6] | [7]
active: [2] 82.6 µM | [3] 83.1 µM | [4] 93.1 µM | [5] 50 µM | [8] 79 µM | [9] 91.4 µM

NNC(=O)c1ccncc1
inactive: [2] | [3] | [4] | [5] | [6] | [7] | [8]

CCCC(CCC)C(=O)O
inactive: [2] | [3] | [4] | [5] | [6] | [7] | [10] | [8] | [9]

Cn1c(=O)c2[nH]cnc2n(C)c1=O
inactive: [2] | [3] | [4] | [5] | [6] | [7] | [8]

NC(=O)NN=Cc1ccc([N+](=O)[O-])o1
active: [3] 13.6 µM | [7] 9.92 µM
inactive: [2] | [4] | [5] | [6] | [8]

C=CN1CCCC1=O
inactive: [2] | [3] | [4] | [5] | [6] | [7] | [8] | [9]

C[C@]12C=CC(=O)C=C1CC[C@H]1[C@@H]3C[C@@H](O)[C@](O)(C(=O)CO)[C@@]3(C)C[C@H](O)[C@@]12F
inactive: [3] | [4] | [5] | [6] | [7] | [10] | [8] | [9]

CCCCCCCC1CCC(=O)O1 (configuration not stated)
inactive: [4] | [5] | [6] | [7] | [8] | [9]

CCCCC(CC)C(=O)OCCOCCOCCOC(=O)C(CC)CCCC (configuration not stated)
inactive: [2] | [3] | [4] | [5] | [6] | [7] | [8] | [9]

CC1(C)C(=O)N(Cl)C(=O)N1Cl
inactive: [2] | [3] | [4] | [5] | [6] | [7] | [8] | [9]

O=C1CN(N=Cc2ccc([N+](=O)[O-])o2)C(=O)N1
inactive: [5] | [10] | [8] | [9]
active: [2] 44.3 µM | [3] 22.2 µM | [4] 81.8 µM | [6] 71.6 µM | [7] 72.5 µM

CCCOc1ccc(S(=O)(=O)N2CCN(CC)CC2)cc1-c1nc2c(CC)n(Cc3ccccn3)nc2c(=O)[nH]1
inactive: [4] | [5] | [7] | [10] | [9]
active: [2] 9.92 µM | [3] 4.07 µM | [6] 77.9 µM | [8] 25.3 µM

CCc1ccc(O)c(C(C)(C)C)c1
inactive: [2] | [3] | [4] | [5] | [6] | [7] | [8] | [9]

O=S1(=O)CCCO1
inactive: [2] | [3] | [4] | [5] | [6] | [7] | [8] | [9]

CCn1nc(C)c2c1C(=O)NCC(c1ccc(O)cc1)=N2
active: [2] 33.9 µM
inactive: [3] | [4] | [5] | [6] | [7] | [8] | [9]

NC(=O)N1c2ccccc2C=Cc2ccccc21
inactive: [2] | [3] | [4] | [5] | [6] | [7] | [10] | [8] | [9]

NC(=O)N(O)[C@@H]1COc2cc(OCc3ccccc3)ccc21
inactive: [2] | [3] | [4] | [5] | [6] | [7] | [8] | [9]

CCCCOC(=O)c1ccccc1
inactive: [2] | [3] | [4] | [5] | [6] | [7] | [10] | [8] | [9]

CCCCCCCCCCCCCCO
inactive: [2] | [3] | [4] | [5] | [6] | [7] | [8] | [9]

CCOC(N)=O
inactive: [2] | [3] | [4] | [5] | [6] | [7] | [8] | [9]

CCCCCCCCCC
inactive: [2] | [3] | [4] | [5] | [6] | [7] | [8] | [9]

O=C(O)[C@H](O)[C@@H](O)C(=O)O
inactive: [4] | [5] | [6] | [7] | [8]

O=S(=O)(O)c1ccc(N=Nc2c(O)ccc3cc(S(=O)(=O)O)ccc23)cc1
inactive: [2] | [3] | [4] | [5] | [6] | [7] | [8] | [9]

O=C(O)c1cccc(C(=O)O)c1
inactive: [2] | [3] | [4] | [5] | [6] | [7] | [10] | [8] | [9]

O=C(NO)C1(NS(=O)(=O)c2ccc(Oc3ccc(F)cc3)cc2)CCOCC1
active: [2] 68.9 µM | [4] 83.5 µM | [6] 72.6 µM
inactive: [3] | [5] | [7] | [8] | [9]

CCN(CC)C(=S)SSC(=S)N(CC)CC
inactive: [2] | [3] | [4] | [5] | [6] | [7] | [8]

c1ccc2c(c1)-c1cccc3c1c-2cc1ccccc13
active: [2] 29.1 µM | [3] 15.6 µM | [4] 17.9 µM | [6] 14 µM | [8] 18.5 µM
inactive: [5] | [7] | [9]
